# Assay results as given in the supplement of paper PMC10498489.
# The whole screen tested about 2,300 compounds, of which about 330 (14%) showed activity.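 How the source made its calls: active = median modified Z-score above 1.96; inactive = 1.96 or below.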 Not all results are given here.
# Tested on: HepG2 Srxn1-GFP reporter cells (+30 nM CDDO-Me)
# Assay: Srxn1-GFP intensity median modified Z-score relative to plate median; higher = stronger NRF2 / oxidative stress reporter activation, active = hit call of the paper
# Settings: 10 µM; exposure time: 24h
# Summary of the method: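 The per-plate modified Z-score of GFP intensity, taken as a median across replicates, is what each value represents. Three replicate plates of HepG2 Srxn1-GFP BAC reporter cells were exposed for 24 h to an NRF2 activator at 30 nM combined with compound at 10 μM (≤0.1% DMSO). Cytoplasmic GFP per cell was read from confocal images, excluding any with under 100 cells, and scaling used 1.4826 × median absolute deviation.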
row,Structure (SMILES),Srxn1-GFP intensity median modified Z-score
1,Oc1ccc(O)cc1 [euspeclibcmpd672],0.74 (inactive)
2,CCOC(=O)CCC(=O)O[C@H]1[C@H](O[C@@H]2[C@@H](C)[C@H](O[C@H]3C[C@@](C)(OC)[C@@H](O)[C@H](C)O3)C(C)C(=O)O[C@H](CC)[C@@](C)(O)[C@H](O)C(C)C(=O)C(C)C[C@@]2(C)O)O[C@H](C)C[C@@H]1N(C)C (stereo not given in full) [euspeclibcmpd114],0.427 (inactive)
3,O=C(O)C1=CC(=C(c2ccc(O)c(C(=O)O)c2)c2ccc(O)c(C(=O)O)c2)C=CC1=O [euspeclibcmpd1741],-0.835 (inactive)
4,C=CCSCC=C [euspeclibcmpd1525],2.8 (active)
5,COc1cccc(O)c1O [euspeclibcmpd1624],10.7 (active)
6,CC(=O)Oc1ccccc1C(=O)Oc1ccccc1C(=O)O [euspeclibcmpd1749],-0.327 (inactive)
7,CC(C)CC(N)C(=O)NC(C)C(=O)O (stereo not drawn) [euspeclibcmpd1745],0.124 (inactive)
8,CC(=O)N[C@@H]1[C@@H](OC(C)C(=O)O)[C@H](O)[C@@H](CO)O[C@H]1O (stereo not given in full) [euspeclibcmpd2433],-0.153 (inactive)
9,Oc1cc2cc(CCN3CCN(c4nsc5ccccc45)CC3)c(Cl)cc2[nH]1 [euspeclibcmpd1992],-0.197 (inactive)
10,O=C(O)c1cc(=O)c2ccccc2o1 [euspeclibcmpd1112],-0.193 (inactive)
11,CC1(C(=O)O)CCC2(C)CCC3(C)C(=C2C1)CC(=O)C1C2(C)CCC(O)C(C)(C)C2CCC13C (stereo not given) [euspeclibcmpd1963],-0.0731 (inactive)
12,C=C[C@](C)(O)CC[C@@H]1[C@@]2(C)CCCC(C)(C)[C@@H]2CC[C@]1(C)O [euspeclibcmpd2213],2.3 (active)
13,N=C(N)N=c1[nH]c(CSCCC(=N)NS(N)(=O)=O)cs1 [euspeclibcmpd364],0.317 (inactive)
14,CC(=O)NC(CCC(C)C)C(=O)O (stereo not given),1.23 (inactive)
15,CC(=O)CC(c1ccccc1)c1c(O)c2ccccc2oc1=O (stereo not given) [euspeclibcmpd321],5.96 (active)
16,O=c1cc(-c2cc(O)c(O)c(O)c2)oc2cc(O)cc(O)c12 [euspeclibcmpd1548],-0.459 (inactive)
17,O=c1c(O)cc2c(O)oc3c(=O)c(O)cc4c(O)oc1c2c43 [euspeclibcmpd1077],0.204 (inactive)
18,CC(C)(C)CC(=O)OCC(=O)[C@@]1(O)CCC2C3CC=C4CC(=O)C=C[C@]4(C)C3[C@@H](O)C[C@@]21C (stereo not given in full) [euspeclibcmpd2328],-0.406 (inactive)
19,CN[C@@H]1C(O)[C@@H](O[C@@H]2[C@@H](O)[C@H](O[C@H]3OC(CN)=CC[C@H]3N)[C@@H](N)C[C@H]2N)OC[C@]1(C)O (stereo not given in full) [euspeclibcmpd452],-0.626 (inactive)
20,O=c1c(Cc2c(O)oc3ccccc3c2=O)c(O)oc2ccccc12 [euspeclibcmpd328],-0.0638 (inactive)

row,Structure (SMILES),Srxn1-GFP intensity median modified Z-score
1,COC(=O)C1=C2C(=O)CC(C)C2C(O[C@@H]2O[C@H](CO)[C@@H](O)[C@H](O)[C@H]2O)OC1 (stereo not given in full) [euspeclibcmpd2225],-0.236 (inactive)
2,Cc1cn[nH]c1 [euspeclibcmpd2196],1.06 (inactive)
3,Cc1cc2nc3c(=O)[nH]c(=O)nc-3n(C[C@@H](O)[C@@H](O)[C@@H](O)COP(=O)(O)O)c2cc1C [euspeclibcmpd2323],-0.0697 (inactive)
4,O=c1cc(-c2ccc(O)cc2)oc2ccc(O)cc12 [euspeclibcmpd1816],1.7 (inactive)
5,CC1(C)OC(=O)NC1=O [euspeclibcmpd99],0.00531 (inactive)
6,C=CC[S+]([O-])CC(N)C(=O)O (stereo not given) [euspeclibcmpd2346],-0.228 (inactive)
7,O=C(O)c1ccc(S(=O)(=O)N(Cl)Cl)cc1 [euspeclibcmpd144],-0.332 (inactive)
8,Cc1ccsc1C=CC1=NCCCN1C [euspeclibcmpd638],0.449 (inactive)
9,CN1C(C(=O)N=c2cccc[nH]2)C(=O)c2sc(Cl)cc2S1(=O)=O (stereo not drawn) [euspeclibcmpd458],-0.432 (inactive)
10,O=c1ccn([C@@H]2O[C@H](CO)[C@@H](O)[C@H]2O)c(=O)[nH]1 [euspeclibcmpd2258],-0.304 (inactive)
11,Cc1cn[nH]c1 [euspeclibcmpd2215],-0.461 (inactive)
12,C[N+](C)(C)CCCCCC[N+](C)(C)C [euspeclibcmpd1134],-0.198 (inactive)
13,O=C(CCCl)NCCc1ccccc1 [euspeclibcmpd2364],0.0303 (inactive)
14,CCOC(=O)CCCCCCCCCCCCC1C=CCC1 (stereo not given) [euspeclibcmpd2000],-0.411 (inactive)
15,C/C(=C(/CCOP(=O)(O)O)SC(=O)c1ccccc1)N(C=O)Cc1c[nH]c(C)nc1=N [euspeclibcmpd1052],1.09 (inactive)
16,CCCN1C(=O)/C(=C/c2ccc(-n3ccnc3)cc2)SC1=S,9.18 (active)
17,O=C(/C=C/C(=O)Oc1ccccc1C(=O)O)Oc1ccccc1C(=O)O [euspeclibcmpd1772],-0.354 (inactive)
18,CC1(C)S[C@@H]2[C@H](N3C(=O)C(c4ccccc4)NC3(C)C)C(=O)N2C1C(=O)O (stereo partly drawn) [euspeclibcmpd2360],-0.502 (inactive)
19,CCN[C@@H]1C[C@H](N)[C@@H](O[C@H]2OC(CN)=CC[C@H]2N)[C@H](O)[C@H]1OC1OC[C@](C)(O)[C@H](NC)[C@H]1O (stereo not given in full) [euspeclibcmpd845],-0.391 (inactive)
20,CC(O)CNS(=O)(=O)CC1CN(C(=O)C2CC2C)CCO1 (stereo not given),1.25 (inactive)
